# Results filed as inconclusive are left out. A call without a number means that no potency is given here. The source made the active and inactive calls. The call rests on the fitted dose curve; in most records, active means well fitted curve in the direction sought with a large enough effect; inconclusive means small, poorly fitted or top-dose-only effect, or another doubt; inactive means no such curve, though single readings can be large; an effect the other way counts as inactive or inconclusive.
# Tests used:
# [1] = molecular target: Calcium and integrin-binding protein 1 (Homo sapiens) (UniProt Q99828); assay: Primary qHTS for Identification of Calcium Integrin Binding Protein 1 (CIB1) Competitor (AID 1508620); details: CIB1-GST / FITC-alphaIIb peptide fluorescence polarization; series mostly up to 57.7 µM;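 further: GST tagged CIB1 binding a fluorescein labelled alphaIIb integrin peptide tracer; top concentration of the series differs between compounds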
# Sequence of Calcium and integrin-binding protein 1 (Homo sapiens) (Q99828 whole entry, looked up): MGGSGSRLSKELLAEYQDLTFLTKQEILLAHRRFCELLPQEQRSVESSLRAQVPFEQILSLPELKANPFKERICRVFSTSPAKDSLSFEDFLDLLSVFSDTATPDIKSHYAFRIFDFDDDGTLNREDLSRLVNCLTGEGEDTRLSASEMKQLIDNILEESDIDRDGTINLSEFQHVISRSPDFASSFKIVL
# How it was run: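 Fluorescence polarization competition: CIB1-GST (1 uM final) preincubated with compound 15 min at room temperature, then FITC-labeled alphaIIb peptide (100 nM final) added for another 15 min. Polarization read at Ex 480/Em 540.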
# [2] = Primary qHTS for small molecule stabilizers of the endoplasmic reticulum resident proteome: Secreted ER Calcium Modulated Protein (SERCaMP) assay (AID 1508630); details: SH-SY5Y GLuc-SERCaMP (Gaussia luciferase released on ER calcium loss) secretion, thapsigargin, luminescence; series mostly up to 38.4 µM
# How it was run: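 GLuc-SERCaMP-expressing SH-SY5Y cells, pretreated 16 h with compound, are challenged with thapsigargin to empty ER calcium stores; after 4 h, coelenterazine is added directly to the medium and luminescence is imaged.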
Compound,outcome [1],Potency [2]
C[C@]12CC[C@@H]3[C@@H](CCC4=CC(=O)CC[C@@H]43)[C@@H]1CC[C@@H]2OC(=O)CCc1ccccc1,inactive,inactive
CCOC(=O)c1c(C(C#N)=CN)c2ccc(Cl)c(Cl)c2n1C,inactive,inactive
C=CCON=C(C[C@H]1O[C@@H]2O[C@]3(C)CC[C@@H]4[C@H](C)CC[C@@H]([C@H]1C)[C@@]24OO3)[C@H]1O[C@@H]2O[C@]3(C)CC[C@H]4[C@H](C)CC[C@@H]([C@@H]1C)[C@@]24OO3,inactive,inactive

# Reference: PubChem BioAssay (NCATS)
